Results from PubChem BioAssay AID588852 (The Scripps Research Institute Molecular Screening Center, 2011).
About 4,600 (1.3%) of roughly 360,000 compounds were called active. This excerpt belongs to a sample that is enriched for actives. Values without a mark were called inactive.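 How the source made its calls: active means percent inhibition above its own plate's cutoff, namely the mean of that plate's compound wells plus 3 SD; inactive means the rest.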

molecular target: Muscarinic acetylcholine receptor M1 (Homo sapiens) (UniProt P11229); test: human M1 muscarinic receptor antagonists, primary screen, CHO-K1 cells, Fluo-8 calcium fluorescence, 1536-well (AID 588852); details: CHO-K1 hM1, Fluo-8 calcium fluorescence, ACh EC80 antagonist; at 3 µM; active compounds read high;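 further: peak over basal fluorescence ratio during 140 s after agonist addition; 0% = ACh EC80 plus DMSO and 100% = DMSO alone without agonist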
Sequence (P11229 whole entry, looked up): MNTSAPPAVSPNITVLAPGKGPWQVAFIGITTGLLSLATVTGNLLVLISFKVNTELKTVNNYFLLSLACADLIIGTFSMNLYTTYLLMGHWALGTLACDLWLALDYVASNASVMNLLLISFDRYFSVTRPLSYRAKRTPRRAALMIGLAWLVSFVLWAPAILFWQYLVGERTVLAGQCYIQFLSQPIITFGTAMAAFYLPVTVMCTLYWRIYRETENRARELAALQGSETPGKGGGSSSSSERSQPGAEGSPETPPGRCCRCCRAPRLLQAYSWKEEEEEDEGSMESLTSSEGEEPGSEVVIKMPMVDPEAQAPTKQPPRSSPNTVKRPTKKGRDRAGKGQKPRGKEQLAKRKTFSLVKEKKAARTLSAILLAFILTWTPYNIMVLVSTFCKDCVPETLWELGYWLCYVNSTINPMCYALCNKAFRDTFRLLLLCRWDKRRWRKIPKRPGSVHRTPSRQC

SMILES	inhibition
O=C(CSc1nc2c(cnn2-c2ccc(F)cc2)c(=O)[nH]1)N1CCCCCC1	39.7% (active)
O=C(Nc1ccc(F)cc1)C1CCN(C(=O)c2ccc([N+](=O)[O-])cc2)CC1	-0.31%
c1ccc(Cc2c(-c3ccco3)nc3c4ccccc4ccn23)cc1	-25.9%
COc1ccc(C(c2nnnn2C2CCCC2)N2CCN(C/C=C/c3ccccc3)CC2)cc1 (stereo not drawn)	48.7% (active)
CCOC1=C2[C@H]([C@H]3C(=O)N(c4ccccc4)C(=O)[C@H]3C1)[C@@H](c1ccccc1)N(S(=O)(=O)c1ccc(C)cc1)[C@H]2c1ccccc1	-3.55%
c1ccc2cc(OCCN3CCCC3)ccc2c1	-1.41%
COc1ccc(NC(C(=O)Nc2cccc(C(C)=O)c2)c2ccccc2)cc1 (stereo not drawn)	-3.24%
Cc1ccc2c(Cl)c(C(=O)NCCCn3ccnc3)sc2c1	-10.2%
CC12CCC(=O)C=C1CCC1C2C(O)CC2(C)C1CCC2(O)C(O)CO (stereo not drawn)	-14.1%
CC1CCC2CCCCC2N1C(=O)c1cc([N+](=O)[O-])cc([N+](=O)[O-])c1 (stereo not drawn)	-3.75%
COc1cc2ccccc2cc1C(=O)Nc1ccc(S(=O)(=O)Nc2cc(C)on2)cc1	103% (active)
CCC(=O)Nc1ccc2c(c1)nc(CCN1CCN(c3ccccn3)CC1)n2C	41.9% (active)
COc1ccccc1OCC(=O)Nc1c2c(nn1-c1ccc(F)cc1)CS(=O)(=O)C2	-12.4%
COc1cccc(NC(=O)C2c3cc(OC)c(OC)cc3C(=O)N(C)C2c2cccnc2)c1 (stereo not drawn)	-10.6%
COc1ccccc1CN1CCN(Cc2cc(OC)c(OC)cc2OC)CC1	-21.9%
CCCCCCC(O)(CCN1CCCCC1)c1ccccc1 (stereo not drawn)	98.8% (active)
CCN1CN(Cc2ccccc2)CNC1=S	0.26%
CN(CC(=O)Nc1ccc(S(=O)(=O)N2CCCC2)cc1)Cc1ccc(Cl)c(Cl)c1	34.9% (active)
CC(C)C(NC(=O)c1c(F)cccc1F)C(=O)NNC(=O)c1ccccc1 (stereo not drawn)	7.65%
Cc1ccc(C(=O)NCC(=O)OCc2nnc(-c3ccccc3)o2)cc1	-11.3%
CN(C(=O)CN1C(=O)NC(C)(CCc2ccccc2)C1=O)c1ccccc1 (stereo not drawn)	-11.9%
Cc1ccc(NC(=O)CN(C)C(=O)c2cccc(S(=O)(=O)N3CCCC3)c2)cc1	-6.53%

SMILES	inhibition
CN(C)/C=C(\C#N)C(=O)c1cccnc1Oc1ccc(F)cc1F	-0.88%
CSc1ncccc1C(=O)N1CCCC(Nc2ccc(F)c(F)c2)C1 (stereo not drawn)	-21.9%
O=C(CSc1nc2ccccc2o1)N1c2ccccc2Sc2ccc(Cl)cc21	-3.61%
CCC(C)C(CO)NC(=O)/C=C/[C@H]1O[C@@H](n2cnc3c(NC(=O)c4ccccc4)ncnc32)[C@H](O)[C@@H]1O (stereo partly drawn)	3.77%
COc1cccc(OCc2cc(C(=O)N3CCN(C(=O)c4ccco4)CC3)no2)c1	-3.65%
CCc1cc2c(SCC(=O)Nc3ncc(Cl)c(C)c3Cl)ncnc2s1	3.21%
CC(=O)N1CCOc2ccc(S(=O)(=O)N3CCC(C(=O)Nc4ccccc4F)CC3)cc21	-13.2%
Nc1ncnc2c1ncn2[C@@H]1O[C@H](C(=O)NS(=O)(=O)c2c(Cl)nc3sccn23)[C@@H](O)[C@H]1O	-32.1%
CCCCn1nnnc1C(c1cccc(OC)c1OC)N1CCN(C/C=C/c2ccccc2)CC1 (stereo not drawn)	34.7%
CN(C)c1cc[n+](Cc2ccccc2)cc1	21.7%
Cc1cc2c(cc1C)N1C(=O)c3cc4ccccc4cc3NC(=O)C1C(=O)N2 (stereo not drawn)	-27%
C=CCN(c1ccc(Cl)cc1)S(=O)(=O)c1cccc(C(=O)OCC(=O)N(C)C)c1	-8.38%
O=Cc1cn(CCOc2ccc(F)cc2)c2ccccc12	7.49%
CC(C)C[C@H]1CN([C@@H](Cc2ccccc2)CN2CCC[C@@H]2CN2C(=O)C(=O)NC[C@@H]2Cc2ccc(O)cc2)C(=O)C(=O)N1CCc1ccccc1	6.28%
Cc1onc(-c2ccccc2)c1-c1nnc(COC(=O)c2ccc(N(C)C)cc2)o1	99.9% (active)
CCc1ccc2c(c1)NC(=O)C2(C)Cc1ccc(OC(F)(F)F)cc1 (stereo not drawn)	-13.1%
O=C(C1CCC1)N1CCc2cc(S(=O)(=O)NCc3cccnc3)ccc21	-15.2%
Cc1ccc([C@H]2N[C@]3(CCCN(Cc4ccccc4)C3=O)[C@H]3C(=O)N(Cc4ccccc4)C(=O)[C@@H]23)cc1	-11.4%
CCOc1ccc(NC(=O)c2ccc(NC(=O)COC(=O)c3ccc(NC(=O)CC#N)cc3)cc2)cc1	7.32%
Fc1cccc2ncnc(OCc3ccccc3)c12	-13.7%
CN1CCN(c2ccc([N+](=O)[O-])c(Sc3nc4ccccc4[nH]3)c2)CC1	-0.69%
Cc1ccc(CN2C(=O)N/C(=C/c3cc(C)n(-c4ccccn4)c3C)C2=O)cc1	-1.22%

SMILES	inhibition
CCC(=O)c1ccc(N2CCN(C(=O)c3cc([N+](=O)[O-])ccc3F)CC2)c(F)c1	11.9%
NC(=O)c1nsc(C(=O)N(CC(=O)NCc2ccc(F)cc2)Cc2ccco2)c1N	-9.5%
C[C@H]([C@@H](O)[C@@H](O)[C@@H](C)C(C)(C)C)[C@H]1CC[C@H]2C3CC[C@H]4C[C@H](OS(=O)(=O)O)[C@@H](OS(=O)(=O)O)C[C@]4(C)[C@H]3CC[C@]12C (stereo partly drawn)	-9.61%
CC1=C(C(=O)N2CCOCC2)CC(CC(=O)NCCCN(C)C)C(=O)N1Cc1ccc(C(C)(C)C)cc1 (stereo not drawn)	-15.7%
CN1CCC(OC(=O)COc2ccc(Cl)cc2Cl)CC1	51.8% (active)
O=C(CNS(=O)(=O)c1ccc2ccccc2c1)Nc1ccc(F)c(F)c1F	-2.2%
N#C/C(=C/c1ccc(N2CCOCC2)o1)C(=O)N1CCOCC1	-3.41%
COc1ccccc1CNC(=O)Cn1c(=O)oc2cc(Cl)ccc21	-12.3%
CCNC(=S)N(CCN(CC)CC)Cc1cc2cc3c(cc2[nH]c1=O)OCCO3	-13%
Cc1csc2nc(COC(=O)c3cccc(N(C)C)c3)cc(=O)n12	6.38%
CCN(CC)CCNC(=O)c1ccc(NC(=O)c2c(F)cccc2Cl)cc1	-0.98%
O=C(CCCCCn1c(=S)[nH]c2cc3c(cc2c1=O)OCO3)N1CCN(c2ccc(F)cc2)CC1	-8.71%
CN(CC(=O)Nc1ccc(Cl)c(C(F)(F)F)c1)C(=O)CCC(=O)c1ccccc1	10.7%
CC(=O)c1cccc(NC(=O)C2CCN(C(=O)c3ccccc3Cl)CC2)c1	-5.19%
O=C(CS(=O)(=O)c1ccc(C(F)(F)F)cn1)NNC(=O)c1ccccc1	11.9%
CC(C(=O)c1ccc(-c2ccccc2)cc1)[n+]1cccc(Br)c1 (stereo not drawn)	35.1% (active)
C[C@@H]1CN([C@@H](C)CO)C(=O)CCCn2nncc2CO[C@H]1CN(C)Cc1ccc(C(F)(F)F)cc1	-8.15%
O=C(COC(=O)c1cc(S(=O)(=O)N2CCOCC2)ccc1F)NC1CC1	-2.77%
Cc1ccc(C(=O)NCC(c2cccs2)N(C)C)cc1S(=O)(=O)N1CCOCC1 (stereo not drawn)	50.7% (active)
COc1ccc(CC(N)c2csc(NC(=O)NC(c3ccccc3)c3ccccc3)n2)cc1 (stereo not drawn)	-1.87%
Cn1nccc1NS(=O)(=O)c1ccc(F)cc1	-14.9%
CSc1nc2sc3c(c2c(=O)[nH]1)CCc1ccccc1-3	-1.53%

SMILES	inhibition
CC(C)OCC(O)CN1CCN(C(c2ccccc2)c2ccccc2)CC1 (stereo not drawn)	24.4%
CSc1ccc(CN2C(=O)NC3(CCCCCC3)C2=O)cc1	8.79%
CCOC(=O)C1=CCC2C(=O)N(Cc3ccccc3)C(=O)C12 (stereo not drawn)	-8.51%
CCCCC(=O)NNC(=S)NC(=O)C(c1ccccc1)c1ccccc1	68.7% (active)
CC(=O)c1ccc(N2CCN(C(=O)c3ccc4nc[nH]c4c3)CC2)cc1	-1.75%
Cc1cc(OCCN2CCCC2)ccc1C(C)C	-3.45%
CC(C)N(Cc1ccccc1)C(=O)COC(=O)c1ccccc1SCC(=O)N1CCCC1	32.7% (active)
COc1ccc(C[C@H]2CN3C(=NC[C@H]3C)N2CCNC(=O)CCC2CCCCC2)cc1	38.6% (active)
C=C(C)c1cccc(C(C)(C)NC(=O)N2CCN(c3ncccn3)CC2)c1	-3.97%
O=C(Nc1cccc(Cl)c1N1CCOCC1)c1ccc2c(c1)OCCO2	-6.53%
Cc1cccc(C(=O)OC(C)CN2CCN(C)CC2)c1 (stereo not drawn)	-1.32%
COc1ccc(CC(=O)Nc2nc(-c3ccc(F)c(F)c3)cs2)cc1OC	37.2% (active)
O=C(Nc1nnc([C@H]2C[C@H](O)[C@@H](CO)O2)s1)c1cccc(Cl)c1	-7.54%
COCc1c(C(=O)N/N=C(\C)c2ccncc2)nnn1-c1nonc1N	-10.9%
CN(C)CC/C=C1\c2ccccc2CSc2ccccc21	96.1% (active)
CCOC(=O)[C@H]1Nc2ccc(Cl)cc2[C@@H]2[C@H]1C1CC(c3ccccc31)N2C(=O)OCc1ccccc1 (stereo partly drawn)	6.68%
COc1ccc(-c2cc(C(=O)N(C)CC(=O)Nc3ccccc3Cl)c3ccccc3n2)cc1OC	21% (active)
CC(=O)N1CCN(Cc2cc(=O)oc3cc(C)ccc23)CC1	-6.95%
O=C(Nc1cccc2ccccc12)c1[nH]c(-c2ccccc2)c2c1C(=O)N(C1CC1)C2=O	-24.4%
CCCN1C2CCCC1CC(NC(=O)c1cccc(OC)c1)C2 (stereo not drawn)	-14.2%
O=C(NCc1cccnc1)c1nc(-c2cccs2)no1	-2.8%
Cc1nc2ccc(C(=O)N(C)CC3CCCN(CCc4ccc(Cl)cc4)C3)cc2[nH]1 (stereo not drawn)	17.1%
